Screening data from PubChem BioAssay.
A selection: hits, their analogues and other compounds. The true share with any hit is near 0.7%.
Epigenetic derep – derepresses silenced GFP reporter in murine cells. murine LDR cells, GFP reporter derepression, 30 h. Potency, µM (top dose mostly 53.9 µM), inactives show at the top dose GFP activation, most hits filed as activators. 280,000 tested, 0.2% active. AID 1865; further: % of control where 0% means no effect; nearly all actives have a fitted effect of over 60% in size
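In this reporter-derepression format, murine cells bearing a silenced integrated CMV-GFP locus incubate with test compound (30 h, 37 C), then are washed and imaged; fluorescent objects of 20–120 um count as induced cells.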
PINK1 expr mod – changes PINK1 expression | PINK1 immunofluorescence, high-content cytometry, 24 h | Potency, µM (doses to about 76.6 µM), without a hit: at the top dose activation (PINK1 increase), hits mostly activators | 410,000 tested, 0.2% active | AID 624263; active means well fitted activation curve with a large enough effect; inconclusive means small, poorly fitted or top-dose-only effect; cell line not stated here; further: % of control where 0% means no effect; nearly all actives have a fitted effect of over 65% in size
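Measures PINK1 amount and localization on or inside mitochondria by immunofluorescence. Stable cells get compounds at 5 concentrations for 24 hours before fixation and staining; CCCP controls included.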
Vif-A3G inh – blocks the Vif interaction with human APOBEC3G; Q9HC16; HeLa A3G-eYFP + Vif (tagged APOBEC3G with the HIV-1 protein that degrades it), YFP fluorescence, overnight; Potency, µM (series often up to 46.1 µM), for inactives: at the highest dose activity, negative = active, hits mostly inhibitors; 410,000 tested, 0.076% active; AID 602310; further: on the % scale 0 is the no-effect control and ±100 the full control effect; nearly all actives have a fitted effect of over 60% in size
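Read-out is eYFP fluorescence (Ex 488/Em 500-530) from Vif-expressing HeLa A3G-eYFP cells; more signal means A3G escaped Vif-mediated degradation. Cells plated overnight, compound pinned in, incubated overnight at 37 deg C.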
GLS inhibitor – glutaminase GLS (human) inhibition | O94925 | AID 624170 | GLS enzymatic activity, qHTS titration | Potency, µM (titrated, usually from 45.5 µM), for inactives: top-dose activity change, negative = inhibition, most hits filed as inhibitors | 410,000 tested, 0.21% active; further: on the % scale 0 is the no-effect control and ±100 the full control effect
Target sequence (O94925 whole entry, looked up): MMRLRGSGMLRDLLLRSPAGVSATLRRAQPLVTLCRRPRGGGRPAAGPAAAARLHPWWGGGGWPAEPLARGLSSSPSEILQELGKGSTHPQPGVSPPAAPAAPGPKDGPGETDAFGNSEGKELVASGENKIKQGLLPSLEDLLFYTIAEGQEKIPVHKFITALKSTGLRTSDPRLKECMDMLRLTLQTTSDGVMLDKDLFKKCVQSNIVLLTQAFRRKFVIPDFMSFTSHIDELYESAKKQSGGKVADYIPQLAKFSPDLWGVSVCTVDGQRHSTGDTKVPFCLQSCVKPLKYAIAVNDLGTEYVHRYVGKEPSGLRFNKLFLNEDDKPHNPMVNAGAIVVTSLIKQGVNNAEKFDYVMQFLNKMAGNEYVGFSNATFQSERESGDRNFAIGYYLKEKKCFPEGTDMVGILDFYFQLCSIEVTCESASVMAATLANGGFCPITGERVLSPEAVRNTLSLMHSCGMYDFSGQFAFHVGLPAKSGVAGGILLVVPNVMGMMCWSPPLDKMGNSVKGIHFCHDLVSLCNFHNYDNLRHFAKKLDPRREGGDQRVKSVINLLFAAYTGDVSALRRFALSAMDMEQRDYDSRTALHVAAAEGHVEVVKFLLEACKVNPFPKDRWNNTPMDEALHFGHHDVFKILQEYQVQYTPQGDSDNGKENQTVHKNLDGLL
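Two-point fluorescence kinetic (t0, 30 min RT) for hKGA; glutamate detected via glutamate oxidase–HRP–Amplex Red. Substrate: 1 mM L-glutamine solution; buffer 45 mM KH2PO4, pH 8.2.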
Vif-A3F inh – blocks the Vif interaction with APOBEC3F; HeLa A3F-eYFP + Vif (tagged APOBEC3F with the HIV-1 protein that degrades it), YFP fluorescence increase; Potency, µM (doses to about 46.1 µM), without a hit: at the highest dose activity, negative = active; 390,000 tested, 0.2% active; AID 602313; further: % of control where 0% means no effect; nearly all actives have a fitted effect of over 65% in size
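Fluorescence increase (Ex 488/Em 500-530) after overnight compound treatment at 37 deg C flags inhibition of Vif-driven A3F-eYFP loss in stable HeLa A3F-eYFP/Vif cells seeded overnight beforehand.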
* hit, by the source's call; ? = inconclusive; . = no result shown; ! = a repeat was not active; [ ] = remark or other dose. Unless noted, the call rests on the fitted dose curve; in most records, active means well fitted curve in the direction sought with a large enough effect; inconclusive means small, poorly fitted or top-dose-only effect, or another doubt; inactive means no such curve, though single readings can be large; an effect the other way counts as inactive or inconclusive. Potency means the concentration at half of the fitted maximal effect.

SMILES | Epigenetic derep | PINK1 expr mod | Vif-A3G inh | GLS inhibitor | Vif-A3F inh
COc1cc(C(c2c(C)[nH]n(-c3ccccc3)c2=O)c2c(C)[nH]n(-c3ccccc3)c2=O)cc(OC)c1OC | ? | -4.7%[38.3 µM] | -12.5% | -1.1% | -6.6%
CCC(=O)OC1[C@@H](N2CCCCC2)C[C@H]2[C@@H]3CC[C@H]4C[C@H](OC(C)=O)[C@@H](N5CCCCC5)C[C@]4(C)[C@H]3CC[C@]12C (stereo partly drawn) | . | . | . | 0.3% | .
Cc1[nH]n(-c2ccccc2)c(=O)c1C(c1cccc([N+](=O)[O-])c1O)c1c(C)[nH]n(-c2ccccc2)c1=O | -1.8% | 11.9% | 1.3% | 10µM* | -5.2%
O=c1[nH]c(O)c(/C=C2\C=Nc3ccc(OCc4ccccc4)cc32)c(=O)[nH]1 | . | 31.6µM* | -3.9% | 31.0% | 12.6µM*
O=[N+]([O-])/C=C/c1c(Cl)cccc1Cl | . | -7.2% | ? | 7.94µM* | 2.7%
Cc1ccccc1N1C(=O)NC(=O)/C(=C\c2ccc3c(c2)CCCN3Cc2ccccc2)C1=O | -3.2% | 2.8% | ? | ? | -13.9%
CCN1C(=O)c2ccccc2Sc2ccc(C(=O)N3CCC4(CC3)OCCO4)cc21 | 1.5% | -2.1% | -2.5% | -1.5% | 2.3%
O=C1NC(=S)NC(=O)C1=Cc1ccc2c(c1)CCN2CCCCl | -1.7% | 0.9% | 0.5% | 10µM* | -4.6%
On1ccccc1=S | . | ? | ? | 49.5% | 6.7%
NCCc1cc(O)c(O)cc1O | 5.3% | 1.3% | 1.8% | 10µM*! | 0.9%
O=C(O)c1cccc2c1NC(C(=O)O)C1CC(Sc3ccccc3[N+](=O)[O-])C(Cl)C21 (stereo not drawn) | 0.0% | 2.5% | 0.4% | 7.08µM* | -3.0%
CN(C)c1ccc(/C=C/C=C/c2sc3ccccc3[n+]2C)cc1 | 2.4% | 5.01µM* | 2.9% | 4.7% | -0.6%
Cc1ccc(Cl)cc1NC(=O)Cn1c(=O)oc2cc(S(=O)(=O)N3CCCCCC3)ccc21 | 0.0% | 15.7% | -7.9% | -2.8% | ?
COc1ccc(N2C(=O)NC(=O)/C(=C\c3ccc([N+](=O)[O-])s3)C2=O)cc1 | ? | -0.3% | -14.1% | 12.6µM* | ?
C[C@H]1[C@@H]2Cc3ccc(O)cc3[C@]1(C)CCN2CCc1ccccc1 | . | . | . | 54.1%[99.4 µM] | .
CCCCNc1ccc(C(=O)OCCN(CC)CC)cc1 | . | . | . | 30.1% | .
CC12CCC(=O)CC1CCC1C2CCC2(C)C1CCC2(C)O (stereo not drawn) | . | . | . | -0.5% | .
CN(C)c1ccc(/C=C/c2cc[n+](C)c3ccccc23)cc1 | -1.3% | 25.1µM* | 7.0% | 25.5% | 14.6%
CCN1C(=O)c2ccccc2Sc2ccc(NC(=O)Nc3ccc(Br)c(C)c3)cc21 | -0.8% | 15.8µM* | 0.6% | -3.3% | -2.8%
CC[C@H](OC(C)=O)C(C[C@H](C)NC)(c1ccccc1)c1ccccc1 | . | . | . | 5.0%[99.4 µM] | .
CCCCCC(O)C1C(=O)OC(C)C(O)\C=C/C=C\C=C/C=C\C=C(\C)C(O)C(O)C(O)CC(O)CC(O)CC(O)CC(O)CC1O (stereo not drawn) | . | . | . | 28.2µM*! | .
O=C1NC(=O)N(Cc2ccco2)C(=O)/C1=C/c1ccc(-c2cccc([N+](=O)[O-])c2)o1 | ? | -1.9% | -6.7% | 13.0% | -6.9%
COc1cccc2c1C(=O)c1c(O)c3c(c(O)c1C2=O)C[C@@](O)(C(=O)CO)C[C@@H]3O[C@H]1C[C@H](N)[C@H](OC2CCCCO2)[C@H](C)O1 (stereo partly drawn) | . | -1.0% | 5.0% | 15.8µM* | .
NC(Cc1cc(O)c(O)cc1O)C(=O)O (stereo not drawn) | -1.2% | -0.2% | 4.9% | . | .
COc1ccc(N2C(=O)NC(=O)/C(=C/c3ccc(N4CCOCC4)cc3)C2=O)cc1 | 0.5% | . | . | . | .
SMILES | Epigenetic derep | PINK1 expr mod | Vif-A3G inh | GLS inhibitor | Vif-A3F inh
C[C@@H]1CN([C@@H](C)CO)C(=O)CCCn2nncc2CO[C@@H]1CN(C)C(=O)Nc1ccc(N2CCCCC2)cc1 | . | -0.3% | -3.1% | 3.6% | 2.5%
CCN1C(=O)/C(=C/c2ccc(N(CC)CC)cc2OC)C(=O)NC1=S | 9.4% | -0.4% | 0.1% | 0.4% | 7.94µM*
CC1(C)CC/C(=C\c2ccc(Cl)cc2)C1(O)Cn1cncn1 (stereo not drawn) | . | . | . | 1.7%[99.4 µM] | .
CCN(CC)c1ccc(/C=C2\C(=O)NC(=S)N(c3ccc(OC)cc3OC)C2=O)o1 | . | -0.4% | -29.6% | 0.2% | 11.2µM*
COc1ccc(N2C(=O)NC(=O)/C(=C\c3cn(C)c4ccccc34)C2=O)cc1 | . | 28.5% | 1.7% | -1.6% | 22.4µM*
CN(C)C1C(=O)C(C(N)=O)=C(O)[C@@]2(O)C(=O)C3=C(O)c4c(O)cccc4[C@](C)(O)C3C(O)C12 (stereo partly drawn) | -1.3% | . | . | . | .
CCN(CC)C(=O)[C@@H]1C=C2c3cccc4[nH]cc(c34)C[C@H]2N(C)C1 | . | . | . | 41.6% | .
C[C@@H]1[C@H](O)[C@@H](C)C=CC=CCCC=CC=CC=CC=C[C@H](O[C@H]2O[C@@H](C)[C@H](O)[C@@H](N)[C@@H]2O)CC2O[C@](O)(C[C@@H](O)[C@H](O)CC[C@@H](O)C[C@@H](O)C[C@@H](O)CC(=O)O[C@H]1C)C[C@H](O)[C@H]2C(=O)O | . | . | . | 45.7% | .
COc1ccc(C2C=C(c3ccccc3)Nc3nc(NC(=O)/C=C/c4ccccc4Cl)nn32)cc1 (stereo not drawn) | 7.1% | ? | 0.2% | -5.5% | -2.1%
COC(=O)Cn1cc(/C=C2\C(=O)NC(=O)N(c3ccc(OC)cc3)C2=O)c2ccccc21 | . | 35.5µM* | 0.9% | -43.1% | ?
C[N+]1(CCF)[C@@H]2CC[C@@H]1CC(OC(=O)C(O)(c1ccccc1)c1ccccc1)C2 (stereo partly drawn) | . | . | . | 12.6% | .
C=CCN1C(=O)NC(=O)/C(=C\c2ccc(-c3ccccc3[N+](=O)[O-])o2)C1=O | -3.0% | -1.5% | -11.2% | 17.8µM* | -12.2%
CCN1C(=O)C(=C/C=C/c2ccco2)C(=O)N(CC)C1=S | 0.0% | 2.8% | ? | 7.08µM* | ?
O=C1/C(=C/c2ccc3c(c2)OCO3)SC(=S)N1CCC(=O)N(CCO)c1ccccc1 | . | 6.5% | -16.3% | -0.9% | 22.4µM*
CN(C)C1C(=O)C(C(N)=O)C(=O)C2(O)C(=O)C3C(=O)c4c(O)cccc4C(C)(O)C3C(O)C12 (stereo not drawn) | 1.4% | . | . | 6.31µM* | .
